Test results published in PubChem BioAssay AID1159580 (chemical genetic matrix, 2015).
In all, about 5,500 compounds went through this assay and about 2,000 (36%) were called active. About 18% were inconclusive and are not listed. Cut-off read from the data, not from the text of the source: active = normalized growth mostly below about 0.91 (no sharp cut-off); inconclusive = no clear call, values can overlap the other calls; inactive = mostly above about 0.92. The list shows a part of the results.

Test: chemical genetic growth profiling, strain panel (AID 1159580);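 note: tested at 20 µM; growth read once vehicle control cultures reached saturation at 30 °C; 1 = growth at the plate median or of vehicle wells; lower values mean less growth of the strain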
Conditions: S. cerevisiae deletion strains, growth OD
[1] = locus YDL101C, strain DUN1, hits give low values
[2] = locus YHR030C, strain SLT2, hits give low values

Measured: normalized growth

O=C(CO/N=C\c1ccc(Cl)cc1Cl)NNC(=S)Nc1cc(Cl)ccc1Cl
inactive: locus YAR019C, strain CDC15, hits give low values 1 | locus YBL105C, strain PKC1, hits give low values 0.992 | locus YBR135W, strain CKS1, hits give low values 1 | locus YBR136W, strain MEC1, hits give low values 1.01 | locus YBR160W, strain CDC28, hits give low values 1 | locus YDL017W, strain CDC7, hits give low values 1 | locus YDL028C, strain MPS1, hits give low values 1 | [1] 0.978 | locus YDL108W, strain KIN28, hits give low values 1.01 | locus YDL132W, strain cdc53, hits give low values 1 | locus YDL214C, strain PRR2, hits give low values 0.999 | locus YDR052C, strain DBF4, hits give low values 1 | locus YDR054C, strain cdc34, hits give low values 0.994 | locus YDR226W, strain ADK1, hits give low values 0.994 | locus YDR477W, strain SNF1, hits give low values 0.983 | locus YER123W, strain YCK3, hits give low values 0.996 | locus YER133W, strain GLC7, hits give low values 0.983 | locus YFL009W, strain cdc4, hits give low values 0.996 | locus YFL029C, strain CAK1, hits give low values 1.01 | locus YFR003C, strain YPI1, hits give low values 0.997 | locus YFR019W, strain FAB1, hits give low values 1 | locus YFR028C, strain CDC14, hits give low values 0.994 | locus YGR040W, strain KSS1, hits give low values 0.984 | locus YGR052W, strain FMP48, hits give low values 1.02 | locus YGR092W, strain DBF2, hits give low values 0.961 | [2] 1.01 | locus YHR079C, strain IRE1, hits give low values 0.966 | locus YHR082C, strain KSP1, hits give low values 1.14 | locus YHR205W, strain SCH9, hits give low values 0.98 | locus YIL147C, strain SLN1, hits give low values 1 | locus YJL095W, strain BCK1, hits give low values 0.928 | locus YJL128C, strain PBS2, hits give low values 0.992 | locus YJL157C, strain FAR1, hits give low values 0.989 | locus YJR016C, strain ILV3, hits give low values 1 | locus YJR066W, strain TOR1 (second series), hits give low values 0.948 | locus YJR066W, strain TOR1, hits give low values 1.15 | locus YKL048C, strain ELM1, hits give low values 1 | locus YKL067W, strain YNK1, hits give low values 1.03 | locus YKL101W, strain HSL1, hits give low values 1 | locus YKL193C, strain SDS22, hits give low values 1 | locus YKL203C, strain TOR2, hits give low values 1.06 | locus YLR113W, strain HOG1, hits give low values 1.01 | locus YLR133W, strain CKI1, hits give low values 1.02 | locus YLR403W, strain SFP1, hits give low values 0.97 | locus YML070W, strain DAK1, hits give low values 0.995 | locus YMR001C, strain CDC5, hits give low values 1 | locus YMR205C, strain PFK2 (second series), hits give low values 1.01 | locus YMR277W, strain FCP1, hits give low values 1 | locus YNL006W, strain LST8, hits give low values 0.99 | locus YNL020C, strain ARK1, hits give low values 1.01 | locus YNL161W, strain CBK1, hits give low values 0.996 | locus YNL183C, strain NPR1, hits give low values 1.09 | locus YNL207W, strain RIO2, hits give low values 1.01 | locus YNL222W, strain SSU72, hits give low values 0.993 | locus YNL307C, strain MCK1 (second series), hits give low values 0.999 | locus YOL078W, strain AVO1, hits give low values 1 | locus YOL136C, strain PFK27, hits give low values 1.01 | locus YOR061W, strain CKA2, hits give low values 1.02 | locus YOR119C, strain RIO1, hits give low values 1.05 | locus YOR231W, strain MKK1, hits give low values 1.05 | locus YOR329C, strain SCD5, hits give low values 1.01 | locus YPL031C, strain PHO85, hits give low values 0.995 | locus YPL153C, strain RAD53, hits give low values 0.99 | locus YPL204W, strain HRR25, hits give low values 0.991 | locus YPL209C, strain IPL1, hits give low values 1 | locus YPL256C, strain CLN2, hits give low values 1.02 | locus YPR025C, strain CCL1, hits give low values 0.997 | locus YPR106W, strain ISR1, hits give low values 0.992 | locus YPR111W, strain DBF20, hits give low values 0.997 | strain NNK1, hits give low values 0.997 | strain TSCII, hits give low values 0.997

S=C(NCCCn1ccnc1)Nc1cc(Cl)ccc1Cl
inactive: locus YAL013W, strain DEP1, hits give low values 1.02 | locus YBR229C, strain ROT2, hits give low values 0.987 | locus YCL061C, strain MRC1, hits give low values 0.979 | [1] 0.963 | locus YDR150W, strain NUM1, hits give low values 1.01 | locus YEL061C, strain CIN8, hits give low values 1.02 | locus YGR078C, strain PAC10, hits give low values 0.982 | locus YGR229C, strain SMI1, hits give low values 0.994 | [2] 0.745 | locus YHR087W, strain rtc3, hits give low values 1.04 | locus YJL187C, strain SWE1, hits give low values 1.01 | locus YJR043C, strain POL32, hits give low values 1 | locus YJR075W, strain HOC1, hits give low values 0.979 | locus YKL190W, strain CNB1, hits give low values 0.994 | locus YLR039C, strain RIC1, hits give low values 0.973 | locus YLR058C, strain SHM2 (second series), hits give low values 1.02 | locus YLR085C, strain ARP6, hits give low values 0.839 | locus YLR262C, strain YPT6, hits give low values 1.05 | locus YML094W, strain GIM5, hits give low values 1.01 | locus YMR219W, strain ESC1, hits give low values 1 | locus YMR263W, strain SAP30, hits give low values 1.01 | locus YNL153C, strain GIM3, hits give low values 0.987 | locus YNL298W, strain CLA4 (second series), hits give low values 0.971 | locus YNL322C, strain KRE1, hits give low values 0.992 | locus YNR030W, strain Alg12, hits give low values 1.01 | locus YOL006C, strain TOP1, hits give low values 0.938 | locus YPL055C, strain LGE1, hits give low values 1 | locus YPL241C, strain CIN2, hits give low values 0.983 | locus YPR135W, strain CTF4, hits give low values 0.754
active: locus YDL134C, strain PPH21, hits give low values 0.868
